In PubChem BioAssay AID1159580 (chemical genetic matrix, 2015):
About 2,000 (36%) of roughly 5,500 compounds were called active. Not shown: some 18% with an inconclusive outcome. Cut-off read from the data, not from the text of the source: active = normalized growth mostly below about 0.91 (no sharp cut-off); inconclusive = no clear call, values can overlap the other calls; inactive = mostly above about 0.92. The list shows a part of the results.

Experiment: chemical genetic growth profiling, strain panel (AID 1159580);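 note: tested at 20 µM; growth read once vehicle control cultures reached saturation at 30 °C; 1 = growth at the plate median or of vehicle wells; lower values mean less growth of the strain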
Conditions: S. cerevisiae deletion strains, growth OD

Measured: normalized growth

Cc1cc(N)c2ccccc2[n+]1CCCCCCCCCCCCCC[n+]1c(C)cc(N)c2ccccc21
active: locus YAL013W, strain DEP1, hits give low values 0.365 | locus YAL040C, strain CLN3, hits give low values 0.0844 | locus YCL061C, strain MRC1 (second series), hits give low values 0.0514 | locus YDR150W, strain NUM1, hits give low values 0.0556 | locus YDR363W, strain ESC2, hits give low values 0.0835 | locus YER002W, strain NOP16, hits give low values 0.0687 | locus YNL175C, strain NOP13, hits give low values 0.0676 | locus YNL197C, strain WHI3, hits give low values 0.0663 | locus YNL224C, strain SQS1, hits give low values 0.068 | locus YOR083W, strain WHI5 (second series), hits give low values 0.0774
